A selection: hits, their analogues and other compounds. The true share with any hit is near 8.1%.
Hedgehog inh: Hedgehog pathway signaling inhibitors, primary screen, luminescence, Shh-LIGHT2 cells, Gli-luciferase; Shh-LIGHT2 Gli-luciferase reporter, 30 h; inhibition, % (test concentration not listed); 2.1% of 22,000 active; AID 2313, 2010;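 active = mean inhibition across valid replicates above about 65%, limit read from the data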;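 note: pathway switched on by Shh-conditioned medium diluted 1 in 25 in low serum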
PD-1 reverse act: activators reversing PD-1 mediated T-cell inhibition, primary screen, luminescence, primary human CD4 T cells, PD-L1 beads | 29,000 tested, under 10 active | CellTiter-Glo 96 h | activation, % (test concentration not listed); call rule not given here;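 note: 0% = median vehicle wells and 100% = positive control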
MITF inh: inhibitors of MITF, primary screen, MITF inhibitor project, cell-based, luminescence | 0.28% of 37,000 active | inhibition, % (no concentration beside the values) | TRPM1 promoter luciferase, 24 h; in the data active = inhibition above about 85%;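 note: human melanocyte line stably carrying TRPM1 promoter luciferase reporter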
NOMO-1 viab: NOMO-1 AML cell viability reduction, primary screen, STK33 inhibitor project, CellTiter-Glo luminescence; NOMO-1 AML viability, 72 h; inhibition, % (concentration not given with the values); 7.5% of 37,000 active; in the data active = inhibition above about 80%
The depositor's hits bear a star; / = no result shown; ! = not active in a repeat.

SMILES	Hedgehog inh	PD-1 reverse act	MITF inh	NOMO-1 viab
C[C@@H]1CN([C@H](C)CO)C(=O)Cc2cc(NC(=O)CCCCCC(=O)Nc3ccccc3N)ccc2O[C@@H]1CN(C)Cc1ccncc1	/	0	4	24
Cc1oc2c(c1C(=O)NCCCn1ccnc1)C(=O)c1ccccc1C2=O	110*	-5	66	141*
C[C@H]1CN([C@@H](C)CO)C(=O)c2cccc(NC(=O)CCCCCC(=O)Nc3ccccc3N)c2O[C@H]1CN(C)C(=O)Nc1cccc2ccccc12	/	1	-10	14
C[C@@H]1CN([C@@H](C)CO)C(=O)c2cccc(NC(=O)Nc3ccc4c(c3)OCO4)c2O[C@@H]1CN(C)C(=O)Nc1ccccc1	-44	3	-10	-9
CCCOC(=O)Nc1cccc(C(=O)OCCC)c1	-106	0	-96	-5
COc1ccc(S(=O)(=O)Nc2ccc3c(c2)C(=O)N([C@H](C)CO)C[C@@H](C)[C@@H](CN(C)Cc2ccc(Oc4ccccc4)cc2)O3)cc1	68*	-1	40	111*
O=C(CC1(O)C(=O)N(Cc2cccc3ccccc23)c2ccccc21)c1ccccc1[N+](=O)[O-] (stereo unspecified)	/	-4	51	114*
C[C@H](CO)N1C[C@H](C)[C@@H](CN(C)CC2CCCCC2)Oc2c(NC(=O)NC3CCCCC3)cccc2C1=O	6	/	9	54
COc1ccc(C(C)NC(=O)c2cc(-c3ccccn3)nc3ccc(Cl)cc23)cc1OC (stereo unspecified)	/	/	53	56
C[C@@H]1CCCCO[C@@H](CN(C)S(=O)(=O)c2ccc(Cl)cc2)[C@@H](C)CN([C@H](C)CO)C(=O)c2cc(NC(=O)c3ccccc3)ccc2O1	46	-4	31	88*
CC(C)NC(=O)Nc1ccc2c(c1)CC(=O)N([C@H](C)CO)C[C@@H](C)[C@@H](CN(C)CC1CC1)O2	/	-1	-15	-6
O=C(O)c1ccc(NS(=O)(=O)c2cc3c4c(cccc4c2)C(=O)NC3=O)cc1	23	0	24	140*
O=c1c(Cl)c(NCCc2ccccc2)cnn1-c1ccccc1	58	-2	-37	-6
Cc1oc(-c2ccc3c(c2)OCCO3)cc1C(=O)NCC(=O)O	/	0	86*	2
C[C@H](CO)N1C[C@H](C)[C@H](CN(C)Cc2ccc(Cl)c(Cl)c2)Oc2ccc(NC(=O)Nc3ccc(C(F)(F)F)cc3)cc2C1=O	-6	0	49	125*
C[C@@H]1CN([C@H](C)CO)C(=O)c2cccc(NC(=O)NC3CCCCC3)c2O[C@H]1CN(C)CC1CCCCC1	25	-5	30	104*
Nc1nonc1-c1nc2ccccc2n1CC(=O)Nc1cccc(Cl)c1Cl	/	/	32	119*
CN(C)C(=O)C(CCN1CCC(O)(c2ccc(Cl)cc2)CC1)(c1ccccc1)c1ccccc1	58	1	-6	138*!
C[C@H](CO)N1C[C@H](C)[C@@H](CN(C)Cc2ccc(Cl)c(Cl)c2)Oc2ccc(NC(=O)Nc3ccc4c(c3)OCO4)cc2C1=O	-1	1	23	101*
O=C(COc1cccc2ccccc12)Nc1ccccc1C(=O)O	/	2	-16	-8
C[C@H](CO)N1C[C@H](C)[C@H](CN(C)C(=O)NC2CCCCC2)Oc2c(NC(=O)NC3CCCCC3)cccc2C1=O	30	/	8	32
O=[N+]([O-])c1ccccc1OCCCCSc1ncccn1	/	1	-57	45
Cc1ccc(S(=O)(=O)N(C)C[C@@H]2Oc3c(NC(=O)C4CCCCC4)cccc3C(=O)N([C@H](C)CO)C[C@@H]2C)cc1	70*	0	6	35
COc1ccc(S(=O)(=O)N(C)C[C@@H]2Oc3c(NC(=O)Nc4ccc(F)cc4)cccc3C(=O)N([C@H](C)CO)C[C@@H]2C)cc1	68*	-1	2	33
C[C@H]1CN([C@@H](C)CO)C(=O)Cc2cc(NC(=O)Cn3cnnn3)ccc2O[C@@H]1CN(C)C	-21	1	2	-9
SMILES	Hedgehog inh	PD-1 reverse act	MITF inh	NOMO-1 viab
Cc1ccc(/C(C#N)=C/c2ccc(N(C)C)cc2)cc1	-88	-2	42	116*
CC1(C)CC(=O)C=C(Sc2nc3ccccc3o2)C1	87*	-37	77	120*
COc1ccc(CN(C)C[C@H]2Oc3ccc(NS(=O)(=O)c4ccccc4)cc3CC(=O)N([C@H](C)CO)C[C@H]2C)cc1	-11	/	-5	-6
C=C1C(=O)O[C@@H]2C3C(=C(C)[C@@H](O)[C@@H](OC(=O)/C(=C/C)COC(C)=O)[C@@H]12)C(=O)[C@H]1O[C@@]31C (stereo partly specified)	72*	-9	58	119*
C[C@@H]1CN([C@@H](C)CO)C(=O)Cc2cc(NC(=O)Nc3ccc(C(F)(F)F)cc3)ccc2O[C@@H]1CN(C)S(C)(=O)=O	/	0	14	114*
Cc1cccc(NC(=O)c2cccc(C(=O)Nc3cccc(C)c3)c2)c1	-51	0	-13	23
Cc1noc(C)c1NC(=O)N(C)C[C@H]1Oc2ccc(NS(=O)(=O)c3c(C)noc3C)cc2CC(=O)N([C@H](C)CO)C[C@H]1C	-23	1	-8	6
C[C@@H]1CN([C@H](C)CO)C(=O)c2cccc(NC(=O)c3ccc(-c4nccs4)cc3)c2O[C@H]1CN(C)Cc1ccc(C(F)(F)F)cc1	24	/	52	84*
C[C@@H]1CN([C@@H](C)CO)C(=O)c2cccc(NC(=O)c3nc4ccccc4s3)c2O[C@@H]1CN(C)S(=O)(=O)c1ccc(Cl)cc1	20	-2	60	113*
C[C@H]1CN([C@@H](C)CO)C(=O)c2cccc(NC(=O)c3cnccn3)c2O[C@@H]1CN(C)Cc1ccc(C(=O)Nc2ccccc2N)cc1	/	-2	8	108*
C[C@@H]1CN([C@H](C)CO)C(=O)c2cc(NC(=O)CCCCCC(=O)Nc3ccccc3N)ccc2O[C@H]1CN(C)Cc1ccc(-c2ccccc2)cc1	/	1	0	69
C[C@@H]1CN([C@H](C)CO)C(=O)Cc2cc(NS(C)(=O)=O)ccc2O[C@@H]1CN(C)CC1CC1	-6	/	-11	-6

Screening results as filed in PubChem BioAssay.
